Measurements taken from the supplement of paper PMC11219838.
Unmarked numbers belong to inactive results.

tested on: Caenorhabditis elegans L1 (N2); assay: survival and reproduction score of C. elegans L1 (0: 0-10 living worms, 1: 11-20, 2: 21-50, 3: >50, 4: overgrown) (score 0-4); higher = more worms, less nematicidal, active = 1 or less; extreme values may be limits of the assay; details: 60 µM; 6 days; temperature: 20 °C
Outline: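 Worm survival and reproduction were recorded as an ordinal score of living worms per well, read under a dissection microscope. Each 96-well well held about 20 synchronized C. elegans N2 L1s with E. coli HB101 in liquid NGM and compound at 60 µM final (0.6% v/v DMSO), sealed and shaken at 200 rpm, 20 °C, for 6 days. Scores ranged from 0 (0–10 worms) to 4 (overgrown, starved) and were the mean of two biological replicates.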

SMILES | survival and reproduction score
COc1ccc(-c2noc(-c3ccc(C)c(Cl)c3)n2)cc1 | 4
CC(Sc1nnc(-c2ccco2)o1)C(=O)NC(c1ccccc1)c1ccccc1 (centres undefined) | 4
Cc1ccccc1-c1nnc(SCc2ccccc2)o1 | 3
CCOc1nc(-c2ccccc2)ccc1-c1noc(-c2cccc(OC)c2)n1 | 4
Fc1cccc(Cl)c1CSc1nnc(-c2ccccc2)o1 | 4
Cc1ccccc1-c1nc(-c2cccc(NC(=O)c3cccs3)c2)no1 | 4
CCc1ccc(OCc2nc(-c3ccccn3)no2)cc1 | 3
CCC(=O)Nc1ccccc1-c1nc(-c2ccncc2)no1 | 1 (active)
COc1ccc(-c2noc(COc3ccc(Br)c(C)c3)n2)cc1 | 4
Cc1ccc(-c2noc(-c3ccc(Cl)cc3)n2)cc1 | 4
COc1cccc(-c2noc(COc3cc(C)cc(C)c3)n2)c1 | 4
Cc1nc(CSc2nnc(-c3ccccc3)o2)cs1 | 4
Cc1ccc(-c2nc(-c3ccncc3)no2)c(Cl)c1 | 2
O=C(CSc1nnc(-c2ccco2)o1)Nc1cccc(Cl)c1Cl | 4
COc1ccccc1-c1nnc(SCC(=O)Nc2nc(C)cs2)o1 | 4
CCOc1ccccc1NC(=O)CSc1nnc(-c2ccco2)o1 | 4
Brc1ccc(OCc2nc(-c3ccc4c(c3)OCO4)no2)cc1 | 4
Brc1ccccc1-c1nc(-c2ccncc2)no1 | 0 (active)
CC(C)(C)c1ccc(OCc2nc(-c3ccncc3)no2)c(Br)c1 | 4
COc1ccc(-c2nnc(SCC(=O)Nc3cccc(Cl)c3Cl)o2)cc1 | 4

SMILES | survival and reproduction score
Cc1ccccc1OCc1nc(-c2ccc(Br)cc2)no1 | 4
COc1ccc(-c2nnc(SCC(=O)Nc3ccccc3C(C)C)o2)cc1 | 4
COc1ccc(CCC(=O)Nc2ccc(-c3noc(-c4ccccc4C)n3)cc2)cc1 | 4
CCCOc1ccc(-c2nc(-c3cccnc3)no2)cc1 | 0 (active)
COc1nc(C)ccc1-c1noc(-c2ccc(C(C)(C)C)cc2)n1 | 4
COc1ccc(-c2nnc(SCC(=O)N(C)c3ccccc3)o2)cc1 | 4
CC(C)(C)C(=O)CSc1nnc(-c2ccc(Cl)cc2Cl)o1 | 4
Cc1ccc(-c2nc(-c3ccccn3)no2)cc1C | 3.5
Fc1ccc(OCc2nc(-c3ccc(Cl)cc3)no2)cc1 | 4
N#Cc1ccc(OCc2nc(-c3cccs3)no2)cc1 | 4
COc1ccc(OCc2nc(-c3ccccc3)no2)cc1 | 4
O=C(CSc1nnc(-c2ccncc2)o1)Nc1cccc(Cl)c1Cl | 4
CCOc1cc(-c2nc(-c3cc4ccccc4nc3OC)no2)cc(OCC)c1OCC | 4
Fc1ccccc1-c1nc(-c2ccccc2)no1 | 0 (active)
CCN(CC)C(=O)CSc1nnc(-c2ccc(Cl)cc2Cl)o1 | 4
COc1ccccc1NC(=O)CSc1nnc(-c2ccccc2)o1 | 3.5
CCC(=O)Nc1ccccc1-c1nc(-c2cccnc2)no1 | 4
CCCCC(=O)Nc1ccccc1-c1nc(-c2ccncc2)no1 | 4
Brc1ccc(-c2noc(COc3ccccc3)n2)cc1 | 4
